Screening results as filed in PubChem BioAssay.
Most compounds without a hit are left out; they make up all but 2.9% or so of the library.
DRD3 antagonist = qHTS of D3 Dopamine Receptor Antagonist: qHTS; D(3) dopamine receptor (Homo sapiens), P35462; D3R cells, DiscoveRx beta-arrestin luminescence, antagonist mode; active compounds read low; max response, negative = inhibition, %; 2.5% of 360,000 active; in the data active means max response below about -50%; inconclusive means no clear call, values can overlap the other calls; further: on the % scale 0 is the no-effect control and ±100 the full control effect
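Cells expressing the human receptor were seeded at 1500 cells/well, incubated overnight at 37 degrees C in 5% CO2, then exposed to library compounds with dopamine controls for 90 minutes at 37 degrees C before luminescent detection.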
TSG101-PTAP inh = qHTS Assay for Iinhibitors of HIV-1 Budding by Blocking the Interaction of PTAP/TSG101. Tumor susceptibility gene 101 protein (Homo sapiens), Q99816. Fluorescence polarization, FITC-PTAP peptide / Tsg101 binding. Potency, µM (series often up to 115 µM), for inactives: at the top dose activity change, negative = inhibition, usual class: inhibitors. 340,000 tested, under 10 active. AID 493005, 2010; active means well fitted inhibition curve with a large enough effect in the main read-out, with a control signal flat, not every such curve was filed as active; inconclusive means small, poorly fitted or top-dose-only effect, or effect the other way, or a change in a side signal; inactive means no such curve, though single readings can be large or run the other way; further: potency means the concentration at half of the fitted maximal effect; % of control where 0% means no effect
Target sequence (Q99816 whole entry, looked up): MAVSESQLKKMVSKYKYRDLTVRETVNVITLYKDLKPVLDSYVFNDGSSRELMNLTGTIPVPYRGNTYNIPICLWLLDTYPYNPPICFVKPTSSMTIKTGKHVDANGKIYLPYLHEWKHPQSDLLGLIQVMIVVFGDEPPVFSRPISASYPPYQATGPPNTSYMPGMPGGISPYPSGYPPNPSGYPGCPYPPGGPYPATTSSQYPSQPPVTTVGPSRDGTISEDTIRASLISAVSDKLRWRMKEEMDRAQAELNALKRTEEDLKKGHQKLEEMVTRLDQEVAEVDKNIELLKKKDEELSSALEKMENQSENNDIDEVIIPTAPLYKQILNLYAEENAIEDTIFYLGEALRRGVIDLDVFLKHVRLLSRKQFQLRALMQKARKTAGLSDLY
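Compounds were pin-transferred onto Tsg101 binding domain (10 uM final) in HEPES pH 7.5 buffer, then FITC-PTAP peptide was added at 50 nM final. After 20 min at RT, polarization reported peptide displacement across a qHTS concentration series.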
MmCpn inh = Inhibitors of TCP-1 ring complex (TRiC) of Methanococcus maripaludis (MmCpn): qHTS | purified Mm-Cpn ATPase, ADP Transcreener TR-FRET | Potency, µM (titrated, usually from 76.9 µM), without a hit: at the highest dose activity, negative = inhibition, usual class: inhibitors | AID 504842, 2011 | 0.031% of 330,000 active; active means well fitted inhibition curve with a large enough effect; inconclusive means small, poorly fitted or top-dose-only effect; further: potency means the concentration at half of the fitted maximal effect; on the % scale 0 is the no-effect control and ±100 the full control effect; nearly all actives have a fitted effect of over 80% in size
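Eu-cryptate anti-ADP/ADP-d2 competition gives a ratio inversely related to ADP. Enzyme at 25 nM was pre-exposed to compound for 10 min, then given 10 uM ATP for 30 min, 37°C throughout.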
Rango dissoc inh = qHTS Assay for Inhibitors of RanGTP induced Rango (Ran-regulated importin-beta cargo) - Importin beta complex dissociation. AID 540253, 2011. Potency, µM (top dose mostly 46.1 µM), for inactives: at the top dose activity change, negative = inhibition. 0.071% of 340,000 active. Biochemical FRET Rango-importin beta, RanGTP-induced dissociation. Snurportin-1 (Homo sapiens) + GTP-binding nuclear protein Ran (Homo sapiens) + Importin …; further: potency means the concentration at half of the fitted maximal effect; % of control where 0% means no effect; nearly all actives have a fitted effect of over 45% in size
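FRET read at 45 min, room temperature: inhibitors block the CFP/YFP signal rise when RanGTP (0.6 uM Ran, 2 mM GTP, 0.2 uM RCC1) frees Rango (0.1 uM) from importin beta (0.25 uM). Pre-read after 5 min compound exposure flags interference.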
DRD3 agonist = qHTS of D3 Dopamine Receptor Agonist: qHTS; 0.58% of 410,000 active; D3R DiscoveRx beta-arrestin cells, luminescence, 90 min; max activation, %; AID 652048, 2013; D(3) dopamine receptor (Homo sapiens), P35462; in the data active means max activation above about 30%; further: 0% is about no effect
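Cells at 1500/well, incubated overnight, then treated with pinned compounds (dopamine as control) for 90 min at 37 degrees C. DiscoveRx reagent added for 30 - 60 minutes at room temperature; luminescence read.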
Rango complex inh = qHTS Assay for Inhibitors of Rango (Ran-regulated importin-beta cargo) - Importin beta complex formation | Importin subunit beta-1 (Homo sapiens), Q14974 | Rango CFP/YFP FRET sensor + importin beta, 45 min | Potency, µM (highest dose often 92.2 µM), for inactives: at the highest dose inhibition of complex formation | 0.031% of 340,000 active;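 further: potency means the concentration at half of the fitted maximal effect; 0% = DMSO wells and 100% = buffer wells lacking importin beta; nearly all actives have a fitted effect of over 15% in size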
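FRET biosensor Rango (snurportin 1 IBB between N-terminal EYFP and C-terminal Cerulean), 50 nM in PBS/1 mM DTT/0.02% Tween-20/0.1% BSA, preincubated 5 min RT with compound; 0.125 microM importin beta added, 45 min RT, CFP/YFP FRET ratio read.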
* hit, by the source's call; [ ] = remark or other dose. Unless noted, the call rests on the fitted dose curve.

`CCOc1cccc(/C=N/N2C(C)CCCC2C)c1O` (stereo unspecified) gave DRD3 antagonist 25, TSG101-PTAP inh -2%, MmCpn inh 0%, Rango dissoc inh 18%, DRD3 agonist 4 and Rango complex inh 4%.
For Clc1cccc(NCc2nnc(SCc3ccc(Cl)cc3Cl)o2)c1 the results were DRD3 antagonist -63*, TSG101-PTAP inh 5%, MmCpn inh 0%, Rango dissoc inh -11%, DRD3 agonist -12 and Rango complex inh 0%.
Cc1ccsc1C(=O)Nc1nnc(-c2ccco2)o1 was read as DRD3 antagonist -65*, TSG101-PTAP inh -2%, MmCpn inh 1%, Rango dissoc inh 2%, DRD3 agonist -4 and Rango complex inh 0%.
O=C1CCCCc2cc(O)c(O)cc21 was read as DRD3 antagonist -2 and DRD3 agonist 52*.
Screening O=C1[C@@H]2[C@H]3CC[C@H](C3)[C@@H]2C(=O)N1CCCCN1CCN(c2ncccn2)CC1 returned DRD3 agonist -10.
Screening CCCN(CCC)C(=O)Cn1c(=O)n(-c2ccc(C)cc2)c(=O)c2ccc(C(=O)NCc3ccccc3Cl)cc21 returned DRD3 agonist -2.
Cc1ccccc1OC(C)C(=O)N1CCC(Cc2ccccc2)CC1 (stereo unspecified) was read as DRD3 antagonist -12, TSG101-PTAP inh -5%, MmCpn inh -1%, Rango dissoc inh -3%, DRD3 agonist -2 and Rango complex inh -3%.
`COc1ccc(OCC(=O)Nc2ccc3c(c2)nc(CN2CCCC2)n3C)cc1` gave DRD3 antagonist -54*, TSG101-PTAP inh -4%, MmCpn inh 0%, Rango dissoc inh 7%, DRD3 agonist -14 and Rango complex inh -3%.
For CCOC(=O)C1=C(c2ccccc2)c2ccc(OC)cc2N(S(=O)(=O)C(F)(F)F)C1C(=O)OCC (stereo unspecified) the results were DRD3 antagonist 54, TSG101-PTAP inh 1%, MmCpn inh 0%, Rango dissoc inh 1%, DRD3 agonist 39* and Rango complex inh -3%.
`Cn1c(CN2CCCC2)nc2cc(NS(=O)(=O)c3ccccc3)ccc21` gave DRD3 antagonist -80*, TSG101-PTAP inh -1%, MmCpn inh 1%, Rango dissoc inh 0%, DRD3 agonist -35 and Rango complex inh 4%.
CCOc1ccc(S(=O)(=O)N2CCOCC2)cc1NC(=O)c1ccccc1F was read as DRD3 antagonist -9, TSG101-PTAP inh -1%, MmCpn inh 0%, Rango dissoc inh -1%, DRD3 agonist 79* and Rango complex inh 1%.
Screening Cn1c(=O)n(CCCc2ccccc2)c(=O)c2c1nc1n2CCN1c1ccc(F)cc1 returned DRD3 agonist 16.
Screening CCC(=O)N1CCc2cc(Br)cc(S(=O)(=O)N3CCN(c4cc(C)ccc4C)CC3)c21 returned DRD3 agonist 6.
Screening Clc1cc(Cl)c(OCC#CI)cc1Cl returned DRD3 agonist 2.
For COc1cc(OC)c(OC)cc1CNC(=O)c1ccc(COc2ccccc2)cc1 the results were DRD3 antagonist 4, TSG101-PTAP inh -2%, MmCpn inh 0%, Rango dissoc inh 13%, DRD3 agonist 31* and Rango complex inh -4%.
`COc1ccccc1Oc1ccc(S(=O)(=O)NCc2ccccn2)cc1` gave DRD3 antagonist -79*, TSG101-PTAP inh -7%, MmCpn inh 0%, Rango dissoc inh 0%, DRD3 agonist 15 and Rango complex inh 3%.
Screening CCOc1ccc(NS(=O)(=O)c2ccc3[nH]cc(C(=O)NCC4CCCO4)c(=O)c3c2)cc1 (stereo unspecified) returned DRD3 antagonist -55*, TSG101-PTAP inh -4%, MmCpn inh 3%, Rango dissoc inh 9%, DRD3 agonist -2 and Rango complex inh inconclusive.
CCS(=O)(=O)N1CCC(C(=O)NCCCN2CCC(Cc3ccccc3)CC2)CC1 was read as DRD3 antagonist -12, TSG101-PTAP inh -2%, MmCpn inh 0%, Rango dissoc inh 14%, DRD3 agonist -1 and Rango complex inh -5%.
`COc1ccc(CNC(=O)c2sc(=O)n(Cc3ccccc3C)c2C)cc1` gave DRD3 antagonist -28 and DRD3 agonist 1.
Screening CN1CCN(c2nc(-c3ccccc3)cc(C(F)(F)F)n2)CC1 returned DRD3 antagonist -70*, TSG101-PTAP inh -3%, MmCpn inh 5%, Rango dissoc inh -13%, DRD3 agonist -4 and Rango complex inh 1%.
Screening O=C(C1CCCCC1)N1CCCC(c2nc3c(nnn3Cc3ccccc3)c(=O)[nH]2)C1 (stereo unspecified) returned DRD3 antagonist -108*, MmCpn inh 1%, Rango dissoc inh 4%, DRD3 agonist 9 and Rango complex inh 1%.
For CC(CCc1ccccc1)NC(=O)CN1CCN(Cc2ccc(Cl)cc2)C1=O (stereo unspecified) the results were DRD3 antagonist -9, TSG101-PTAP inh -2%, MmCpn inh -1%, Rango dissoc inh 25%, DRD3 agonist -1 and Rango complex inh -3%.
Screening CC(Oc1ccccc1)C(=O)NNC(=O)c1ccccn1 (stereo unspecified) returned DRD3 antagonist 3, TSG101-PTAP inh 0%, MmCpn inh 0%, Rango dissoc inh -5%, DRD3 agonist -1 and Rango complex inh -4%.
For CCOC(=O)c1oc2ccccc2c1CN1CCN(C(=O)c2ccccc2)CC1 the results were DRD3 antagonist 20, TSG101-PTAP inh -2%, MmCpn inh 2%, Rango dissoc inh 18%, DRD3 agonist 4 and Rango complex inh 0%.
COc1ccc(Cl)cc1-c1cc(C(=O)Nc2ccc(Br)cc2)[nH]n1 was read as DRD3 antagonist -76* and DRD3 agonist -22.
